Inconclusive results are not listed. Active and inactive are the calls of the source. Calls come from the whole dose curve; as a rule, active = well fitted cell-killing curve with a large enough effect; inconclusive = small, poorly fitted or top-dose-only effect, or effect the other way; inactive = flat fitted curve, though single readings scatter.
Columns and labels:
Assay in all cases: Primary qHTS to identify gynecologic anti-cancer compounds using libraries of approved drugs and bioactive compounds (AID 1345084); note: nearly all actives have a fitted effect of over 55% in size
Conditions in all cases: Gynecologic cancer cell panel viability, ATPlite luminescence, 48 h; series mostly up to 57.5 µM
JEG-3 = system: JEG-3
Procedure, shortened: (§1)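 Cytotoxicity screen measuring ATP content by luciferase luminescence. Each compound is applied at five concentrations for 48 h at 37 C with 5% CO2.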

OV90 = system: OV90
Procedure, shortened: as §1

PA-1 = system: PA-1
Procedure, shortened: as §1

SKOV3 = system: SKOV3
Procedure, shortened: as §1

Tov-21-G = system: Tov-21-G
Procedure, shortened: as §1

Tov112D = system: Tov112D
Procedure, shortened: as §1
% is set by controls: 0 for no effect and ±100 for the full control effect.

COc1ccc(CC2NCCc3c2[nH]c2ccc(C)cc32)cc1OC (centres undefined)
inactive: Potency (JEG-3) | Potency (OV90) | Potency (PA-1) | Potency (SKOV3) | Potency (Tov-21-G) | Potency (Tov112D)

CC(=O)O[C@@H]1[C@H](O[C@@H]2O[C@@H](CO)[C@H](O)[C@H]2O)[C@@H](O[C@@H]2O[C@@H](C)[C@H](O[C@@H]3OC[C@@H](O)[C@H](O)[C@H]3O)[C@@H](O)[C@H]2O)[C@H](OC(=O)[C@]23CCC(C)(C)C[C@H]2C2=CCC4[C@@]5(C)CC[C@H](O[C@@H]6O[C@H](C(=O)O)[C@@H](O)[C@H](O)[C@H]6O[C@@H]6O[C@H](CO)[C@H](O)[C@H](O)[C@H]6O)[C@@](C)(C=O)C5CC[C@@]4(C)[C@]2(C)CC3)O[C@@H]1C (some centres undefined)
inactive: activity change, negative = cytotoxicity (JEG-3) 11.6% [at 6.55 µM] | activity change, negative = cytotoxicity (OV90) 12.8% [at 6.55 µM] | activity change, negative = cytotoxicity (PA-1) 11.1% [at 6.55 µM] | activity change, negative = cytotoxicity (SKOV3) 0% [at 6.55 µM] | activity change, negative = cytotoxicity (Tov-21-G) 4.85% [at 6.55 µM] | activity change, negative = cytotoxicity (Tov112D) 12.7% [at 6.55 µM]

Cc1cccc(S(=O)(=O)N2CCC[C@@H]2CCN2CCC(C)CC2)c1
inactive: Potency (JEG-3) | Potency (OV90) | Potency (PA-1) | Potency (SKOV3) | Potency (Tov-21-G) | Potency (Tov112D)

COC(=O)C1=CO[C@@H](O[C@@H]2O[C@H](CO)[C@@H](O)[C@H](O)[C@H]2O)[C@@H]2C(CO)=CC[C@]12O
inactive: Potency (JEG-3) | Potency (OV90) | Potency (PA-1) | Potency (SKOV3) | Potency (Tov-21-G) | Potency (Tov112D)

O=C(O)Cc1ccc2oc(-c3ccc(NC(=O)/C=C/c4ccc(Br)cc4)c(F)c3)nc2c1
inactive: Potency (JEG-3) | Potency (OV90) | Potency (PA-1) | Potency (SKOV3) | Potency (Tov-21-G) | Potency (Tov112D)

CC(C(O)/C=C/C(C)(C)O)C1CCC2(C)C3C(=O)C=C4C(CCC(O)C4(C)C)C3(C)CCC12C (centres undefined)
inactive: Potency (JEG-3) | Potency (OV90) | Potency (PA-1) | Potency (SKOV3) | Potency (Tov-21-G) | Potency (Tov112D)

COc1cc2c(cc1O)[C@H](c1ccc(O[C@@H]3O[C@H](CO)[C@@H](O)[C@H](O)[C@H]3O)c(OC)c1)[C@@H](CO)[C@](O)(CO)C2
inactive: Potency (JEG-3) | Potency (OV90) | Potency (PA-1) | Potency (SKOV3) | Potency (Tov-21-G) | Potency (Tov112D)

CC1(C)CCC2(C(=O)OC3OCC(O)C(O)C3O)CCC3(C)C(=CCC4C5(C)CC(O)C(OC6OC(COC7OCC(O)C(O)C7O)C(O)C(O)C6O)C(C)(C)C5CCC43C)C2C1 (centres undefined)
inactive: activity change, negative = cytotoxicity (JEG-3) 11.8% [at 11.6 µM] | activity change, negative = cytotoxicity (OV90) 4.98% [at 11.6 µM] | activity change, negative = cytotoxicity (PA-1) 14.1% [at 11.6 µM] | activity change, negative = cytotoxicity (SKOV3) 12.7% [at 11.6 µM] | activity change, negative = cytotoxicity (Tov-21-G) 8.15% [at 11.6 µM] | activity change, negative = cytotoxicity (Tov112D) 7.12% [at 11.6 µM]

Cn1cc(-c2ccc3nnc(Sc4ccc5nn(C)cc5c4)n3n2)cn1
inactive: Potency (JEG-3) | Potency (OV90) | Potency (PA-1) | Potency (SKOV3) | Potency (Tov-21-G) | Potency (Tov112D)

CC1(C)CCC2(C(=O)OC3OC(CO)C(O)C(O)C3O)CCC3(C)C(=CCC4C5(C)CCC(OC6OC(C(=O)O)C(OC7OC(CO)C(O)C(O)C7O)C(OC7OC(CO)C(O)C(O)C7O)C6O)C(C)(C)C5CCC43C)C2C1 (centres undefined)
inactive: activity change, negative = cytotoxicity (JEG-3) -1.35% [at 11.6 µM] | activity change, negative = cytotoxicity (OV90) 3.02% [at 11.6 µM] | activity change, negative = cytotoxicity (PA-1) 16.1% [at 11.6 µM] | activity change, negative = cytotoxicity (SKOV3) 13.2% [at 11.6 µM] | activity change, negative = cytotoxicity (Tov-21-G) 1.15% [at 11.6 µM] | activity change, negative = cytotoxicity (Tov112D) 6% [at 11.6 µM]

C/C1=C\[C@H]2OC(=O)[C@@H](C)[C@@H]2CC/C(C(=O)O)=C/CC1
inactive: Potency (JEG-3) | Potency (OV90) | Potency (PA-1) | Potency (SKOV3) | Potency (Tov-21-G) | Potency (Tov112D)

O=C(NCc1cccc(O)c1)c1cc2cc(F)ccc2[nH]1
inactive: Potency (JEG-3) | Potency (OV90) | Potency (PA-1) | Potency (SKOV3) | Potency (Tov-21-G) | Potency (Tov112D)

CC12CCC(=O)C=C1C(O)CC1C2C(O)CC2(C)C1CC[C@]2(O)C(=O)CO (some centres undefined)
inactive: activity change, negative = cytotoxicity (JEG-3) 6.5% [at 11.6 µM] | activity change, negative = cytotoxicity (OV90) 9.39% [at 11.6 µM] | activity change, negative = cytotoxicity (PA-1) -1.22% [at 11.6 µM] | activity change, negative = cytotoxicity (SKOV3) -0.607% [at 11.6 µM] | activity change, negative = cytotoxicity (Tov-21-G) -3.93% [at 11.6 µM] | activity change, negative = cytotoxicity (Tov112D) 12.3% [at 11.6 µM]

CC(=O)O[C@H]1[C@H](O[C@H]2[C@@H]3C=CO[C@@H](O[C@@H]4O[C@H](CO)[C@@H](O)[C@H](O)[C@H]4O)[C@@H]3[C@@]3(CO)O[C@@H]23)O[C@@H](C)[C@H](OC(=O)/C=C/c2ccccc2)[C@H]1OC(=O)/C=C/c1ccccc1
inactive: activity change, negative = cytotoxicity (JEG-3) -3.47% [at 11.6 µM] | activity change, negative = cytotoxicity (OV90) 3.4% [at 11.6 µM] | activity change, negative = cytotoxicity (PA-1) 16.9% [at 11.6 µM] | activity change, negative = cytotoxicity (SKOV3) 5.38% [at 11.6 µM] | activity change, negative = cytotoxicity (Tov-21-G) -0.504% [at 11.6 µM] | activity change, negative = cytotoxicity (Tov112D) 5.71% [at 11.6 µM]

Cc1cc(OCc2nc(-c3ccccc3Cl)cs2)ccc1OCC(=O)O
inactive: Potency (JEG-3) | Potency (OV90) | Potency (PA-1) | Potency (SKOV3) | Potency (Tov-21-G) | Potency (Tov112D)

O=C1C=CC(O)(/C=C/C(=O)OC[C@H]2O[C@@H](Oc3ccc(O)cc3)[C@H](O)[C@@H](O)[C@@H]2O)C=C1
inactive: Potency (JEG-3) | Potency (OV90) | Potency (PA-1) | Potency (SKOV3) | Potency (Tov-21-G) | Potency (Tov112D)

CCn1cc(NC(=S)Nc2cc(Cl)ccc2OC)c(C(N)=O)n1
inactive: Potency (JEG-3) | Potency (OV90) | Potency (PA-1) | Potency (SKOV3) | Potency (Tov-21-G) | Potency (Tov112D)

C=C1CC[C@@H]2[C@](C)(CO[C@@H]3O[C@H](CO)[C@@H](O)[C@H](O)[C@H]3O)[C@H](O)CC[C@@]2(C)[C@@H]1C/C=C1/C(=O)OC[C@H]1O
inactive: Potency (JEG-3) | Potency (OV90) | Potency (PA-1) | Potency (SKOV3) | Potency (Tov-21-G) | Potency (Tov112D)

COc1ccccc1NC(=O)OCC1CCN(C(=O)OC(C)(C)C)CC1
inactive: Potency (JEG-3) | Potency (OV90) | Potency (PA-1) | Potency (SKOV3) | Potency (Tov-21-G) | Potency (Tov112D)

Source: PubChem BioAssay (NCATS)
